Experimental data taken from PMC7862700, “An all-to-all approach to the identification of sequence-specific readers for epigenetic DNA modifications on cytosine”.

Tests used:
Test in all cases: DAPPL (digital affinity profiling via proximity ligation, sequencing); 10 mM Tris-HCl pH 7.5, 50 mM NaCl, 1 mM DTT, 4% glycerol, room temperature, 30 min; GST-TFs on glutathione beads, 16-mer random dsDNA library, 0.1% formaldehyde crosslink after washing; high values mean tight binding
Conditions in all cases: protein: recombinant; tags: N-terminal GST; dsDNA, one strand shown
ERG = target: T1, ERG (Homo sapiens, UniProt P11308 1-479)
T1 sequence: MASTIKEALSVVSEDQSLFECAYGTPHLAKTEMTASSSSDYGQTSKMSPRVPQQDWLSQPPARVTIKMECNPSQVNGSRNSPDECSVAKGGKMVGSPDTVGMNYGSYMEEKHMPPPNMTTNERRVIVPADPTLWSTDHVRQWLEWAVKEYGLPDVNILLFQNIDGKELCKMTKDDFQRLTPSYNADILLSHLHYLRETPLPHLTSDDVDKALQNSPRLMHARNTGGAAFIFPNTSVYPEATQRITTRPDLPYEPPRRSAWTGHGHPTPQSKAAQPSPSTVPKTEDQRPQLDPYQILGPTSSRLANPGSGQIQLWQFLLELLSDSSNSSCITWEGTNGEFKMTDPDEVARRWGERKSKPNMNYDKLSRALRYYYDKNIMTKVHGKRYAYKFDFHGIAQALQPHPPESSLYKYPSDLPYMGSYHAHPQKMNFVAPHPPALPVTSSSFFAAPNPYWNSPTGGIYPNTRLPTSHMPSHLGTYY
Outline: (§1)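 Yeast served to express human transcription factors as GST fusions, which were then captured on glutathione beads and labelled with DNA barcodes. Pooled with a tag-only sample, they were incubated with 200 nmole of a 16-mer random double-stranded DNA library for 30 min at room temperature in Tris/NaCl/DTT/glycerol buffer, washed, crosslinked with 0.1% formaldehyde, ligated by proximity, amplified by PCR and sequenced. Dividing each hexamer's read frequency for a factor by its frequency for the tag-only sample gives the binding signal.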

EHF = target: T2, EHF (Homo sapiens, UniProt Q9NZC4 1-300)
T2 sequence: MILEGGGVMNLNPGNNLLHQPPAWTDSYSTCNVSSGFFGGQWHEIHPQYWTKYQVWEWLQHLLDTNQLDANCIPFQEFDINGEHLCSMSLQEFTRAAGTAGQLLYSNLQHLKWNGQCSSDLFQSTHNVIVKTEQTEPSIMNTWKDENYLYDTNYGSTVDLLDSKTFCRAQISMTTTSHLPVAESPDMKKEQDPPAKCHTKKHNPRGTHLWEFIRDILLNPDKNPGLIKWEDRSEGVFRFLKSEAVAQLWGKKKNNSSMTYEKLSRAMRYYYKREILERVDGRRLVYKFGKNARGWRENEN
Outline: as §1

SPIB = SPIB (Homo sapiens, UniProt Q01892 1-262)
Sequence of SPIB (Q01892 whole entry): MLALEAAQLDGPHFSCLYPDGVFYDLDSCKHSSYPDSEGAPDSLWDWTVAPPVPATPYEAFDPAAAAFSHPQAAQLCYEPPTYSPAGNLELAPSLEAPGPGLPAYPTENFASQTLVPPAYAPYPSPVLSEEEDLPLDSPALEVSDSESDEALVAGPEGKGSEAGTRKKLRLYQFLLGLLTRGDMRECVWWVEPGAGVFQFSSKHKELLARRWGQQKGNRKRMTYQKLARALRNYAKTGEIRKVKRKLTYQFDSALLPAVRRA
Outline: as §1

CRX = CRX (Homo sapiens, UniProt O43186 1-299)
Sequence of CRX (O43186 whole entry): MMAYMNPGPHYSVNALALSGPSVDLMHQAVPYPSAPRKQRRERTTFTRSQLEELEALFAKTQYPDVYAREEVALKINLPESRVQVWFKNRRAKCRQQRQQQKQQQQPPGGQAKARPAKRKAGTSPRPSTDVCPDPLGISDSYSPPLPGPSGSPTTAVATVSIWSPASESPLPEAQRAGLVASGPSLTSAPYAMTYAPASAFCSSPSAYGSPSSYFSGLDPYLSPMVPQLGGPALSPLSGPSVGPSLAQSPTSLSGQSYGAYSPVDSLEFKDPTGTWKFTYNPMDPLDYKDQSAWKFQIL
Outline: as §1

ETV1 = ETV1 (Homo sapiens, UniProt P50549 1-477)
Sequence of ETV1 (P50549 whole entry): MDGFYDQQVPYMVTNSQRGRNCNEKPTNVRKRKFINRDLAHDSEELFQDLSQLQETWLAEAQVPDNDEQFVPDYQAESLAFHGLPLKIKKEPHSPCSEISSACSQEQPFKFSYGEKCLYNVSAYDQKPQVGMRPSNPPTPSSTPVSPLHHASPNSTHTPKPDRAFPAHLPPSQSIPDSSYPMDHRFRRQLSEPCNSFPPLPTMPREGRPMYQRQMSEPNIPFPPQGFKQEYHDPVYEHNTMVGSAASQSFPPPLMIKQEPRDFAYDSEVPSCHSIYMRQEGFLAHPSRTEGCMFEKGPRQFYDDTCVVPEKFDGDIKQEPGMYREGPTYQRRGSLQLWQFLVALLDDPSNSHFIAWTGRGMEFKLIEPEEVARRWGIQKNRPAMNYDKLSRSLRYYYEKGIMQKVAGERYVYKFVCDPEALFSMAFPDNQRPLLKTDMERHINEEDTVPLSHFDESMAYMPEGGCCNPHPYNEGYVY
Outline: as §1

ETS2 = target: T3, ETS2 (Homo sapiens, UniProt P15036 1-469)
T3 sequence: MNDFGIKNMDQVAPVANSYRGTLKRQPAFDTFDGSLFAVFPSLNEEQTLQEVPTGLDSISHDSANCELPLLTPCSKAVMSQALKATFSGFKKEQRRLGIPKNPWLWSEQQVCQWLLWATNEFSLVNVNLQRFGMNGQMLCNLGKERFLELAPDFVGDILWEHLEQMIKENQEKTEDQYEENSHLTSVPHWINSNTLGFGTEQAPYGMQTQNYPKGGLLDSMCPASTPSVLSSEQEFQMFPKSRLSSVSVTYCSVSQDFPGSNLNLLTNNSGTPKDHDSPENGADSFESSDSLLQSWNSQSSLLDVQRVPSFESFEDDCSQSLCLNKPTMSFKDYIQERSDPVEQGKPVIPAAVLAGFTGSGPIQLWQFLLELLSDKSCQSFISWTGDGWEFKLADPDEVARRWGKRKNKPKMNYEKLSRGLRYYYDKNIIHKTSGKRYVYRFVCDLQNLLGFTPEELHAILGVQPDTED
Outline: as §1

SPDEF = target: T4, SPDEF (Homo sapiens, UniProt O95238 1-335)
T4 sequence: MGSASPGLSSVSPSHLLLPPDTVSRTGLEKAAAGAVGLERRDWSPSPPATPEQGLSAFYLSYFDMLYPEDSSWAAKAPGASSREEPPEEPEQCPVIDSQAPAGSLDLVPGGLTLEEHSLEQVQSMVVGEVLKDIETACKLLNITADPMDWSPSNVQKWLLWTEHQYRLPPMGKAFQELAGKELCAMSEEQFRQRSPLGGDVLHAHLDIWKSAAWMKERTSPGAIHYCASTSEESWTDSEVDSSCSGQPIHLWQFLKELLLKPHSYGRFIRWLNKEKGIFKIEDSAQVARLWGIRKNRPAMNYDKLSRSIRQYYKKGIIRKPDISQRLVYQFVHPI
Outline: as §1

ETV7 = target: T5, ETV7 (Homo sapiens, UniProt Q9Y603 1-341)
T5 sequence: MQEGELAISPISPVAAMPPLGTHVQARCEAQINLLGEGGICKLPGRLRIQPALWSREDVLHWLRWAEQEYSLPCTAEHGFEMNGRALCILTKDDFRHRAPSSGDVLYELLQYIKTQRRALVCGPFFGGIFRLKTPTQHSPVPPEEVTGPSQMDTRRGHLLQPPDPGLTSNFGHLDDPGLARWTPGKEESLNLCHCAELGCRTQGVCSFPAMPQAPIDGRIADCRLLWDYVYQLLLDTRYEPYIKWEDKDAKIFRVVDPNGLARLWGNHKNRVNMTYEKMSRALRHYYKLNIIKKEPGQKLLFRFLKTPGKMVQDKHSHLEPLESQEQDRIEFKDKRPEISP
Outline: as §1

ELF5 = target: T6, ELF5 (Homo sapiens, UniProt Q9UKW6-2 1-255)
T6 sequence: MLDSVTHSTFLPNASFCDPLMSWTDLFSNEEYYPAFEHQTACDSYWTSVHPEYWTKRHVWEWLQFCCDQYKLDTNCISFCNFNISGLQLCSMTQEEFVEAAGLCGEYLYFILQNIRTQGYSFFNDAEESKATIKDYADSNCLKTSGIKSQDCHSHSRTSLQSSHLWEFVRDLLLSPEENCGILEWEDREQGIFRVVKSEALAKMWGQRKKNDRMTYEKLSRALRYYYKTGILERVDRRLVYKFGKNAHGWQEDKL
Outline: as §1

ETV3 = target: T7, ETV3 (Homo sapiens, UniProt P41162-2 1-143)
T7 sequence: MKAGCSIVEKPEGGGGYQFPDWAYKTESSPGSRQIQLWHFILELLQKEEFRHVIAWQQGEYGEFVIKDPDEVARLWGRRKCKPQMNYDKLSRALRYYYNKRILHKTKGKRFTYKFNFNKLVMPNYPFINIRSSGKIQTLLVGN
Outline: as §1

ELK3 = target: T8, ELK3 (Homo sapiens, UniProt P41970 1-407)
T8 sequence: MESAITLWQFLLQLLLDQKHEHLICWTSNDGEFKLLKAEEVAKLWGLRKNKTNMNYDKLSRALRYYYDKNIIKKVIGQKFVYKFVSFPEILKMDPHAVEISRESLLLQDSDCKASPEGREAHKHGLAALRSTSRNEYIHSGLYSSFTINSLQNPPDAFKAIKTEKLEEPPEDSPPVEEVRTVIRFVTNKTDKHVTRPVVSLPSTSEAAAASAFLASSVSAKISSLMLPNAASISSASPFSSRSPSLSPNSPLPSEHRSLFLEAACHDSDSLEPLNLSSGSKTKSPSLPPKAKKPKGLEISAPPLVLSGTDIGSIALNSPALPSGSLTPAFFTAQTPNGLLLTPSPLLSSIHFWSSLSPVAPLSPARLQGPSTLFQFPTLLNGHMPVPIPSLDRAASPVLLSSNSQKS
Outline: as §1

ELF3 = target: T9, ELF3 (Homo sapiens, UniProt P78545 1-371)
T9 sequence: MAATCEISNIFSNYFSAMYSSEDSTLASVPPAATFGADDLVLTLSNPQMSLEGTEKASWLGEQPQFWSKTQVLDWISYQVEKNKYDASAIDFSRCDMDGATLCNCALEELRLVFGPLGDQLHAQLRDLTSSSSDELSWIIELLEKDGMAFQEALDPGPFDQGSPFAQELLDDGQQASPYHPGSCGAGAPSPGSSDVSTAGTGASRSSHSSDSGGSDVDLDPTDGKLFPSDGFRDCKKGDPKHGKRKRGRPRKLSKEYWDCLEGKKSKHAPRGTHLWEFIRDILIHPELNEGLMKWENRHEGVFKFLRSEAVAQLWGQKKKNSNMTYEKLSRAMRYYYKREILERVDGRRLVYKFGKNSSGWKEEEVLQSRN
Outline: as §1

SPI1 = SPI1 (Homo sapiens, UniProt P17947 1-270)
Outline: as §1

ERF = target: T10, ERF (Homo sapiens, UniProt P50548 1-548)
T10 sequence: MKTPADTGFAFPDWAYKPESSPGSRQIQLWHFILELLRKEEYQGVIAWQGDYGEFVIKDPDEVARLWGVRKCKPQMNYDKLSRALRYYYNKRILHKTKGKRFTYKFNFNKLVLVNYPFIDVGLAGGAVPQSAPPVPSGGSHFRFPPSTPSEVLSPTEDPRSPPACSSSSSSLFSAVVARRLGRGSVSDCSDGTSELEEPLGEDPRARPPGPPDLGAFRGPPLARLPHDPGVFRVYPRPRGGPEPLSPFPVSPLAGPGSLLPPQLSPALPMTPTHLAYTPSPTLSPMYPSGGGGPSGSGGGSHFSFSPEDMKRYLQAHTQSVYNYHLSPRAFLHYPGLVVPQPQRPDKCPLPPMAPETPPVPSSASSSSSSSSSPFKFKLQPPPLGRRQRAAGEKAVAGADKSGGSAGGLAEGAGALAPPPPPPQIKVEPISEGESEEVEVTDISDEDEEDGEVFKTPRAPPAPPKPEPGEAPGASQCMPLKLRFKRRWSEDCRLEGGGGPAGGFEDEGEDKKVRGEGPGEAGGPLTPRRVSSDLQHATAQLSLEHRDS
Outline: as §1

ETV6 = ETV6 (Homo sapiens, UniProt P41212 1-452)
Sequence of ETV6 (P41212 whole entry): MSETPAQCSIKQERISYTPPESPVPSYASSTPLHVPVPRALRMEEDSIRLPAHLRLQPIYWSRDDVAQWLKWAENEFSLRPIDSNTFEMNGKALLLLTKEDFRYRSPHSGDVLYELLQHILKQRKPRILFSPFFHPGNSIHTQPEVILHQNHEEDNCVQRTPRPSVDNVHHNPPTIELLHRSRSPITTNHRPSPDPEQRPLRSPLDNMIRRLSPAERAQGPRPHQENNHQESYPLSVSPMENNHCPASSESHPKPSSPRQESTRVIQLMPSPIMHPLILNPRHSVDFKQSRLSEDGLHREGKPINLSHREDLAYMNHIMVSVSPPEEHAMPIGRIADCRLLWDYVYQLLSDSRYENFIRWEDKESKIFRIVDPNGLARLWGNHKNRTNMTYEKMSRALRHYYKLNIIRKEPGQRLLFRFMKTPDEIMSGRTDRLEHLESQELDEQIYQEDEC
Outline: as §1

GGATGA
binding signal (ERG): 1.01 fold enrichment (6-mer frequency, TF over GST control)
binding signal (EHF): 1 fold enrichment (6-mer frequency, TF over GST control)
binding signal (SPIB): 1.06 fold enrichment (6-mer frequency, TF over GST control)
binding signal (CRX): 1.11 fold enrichment (6-mer frequency, TF over GST control)
binding signal (ETV1): 1.05 fold enrichment (6-mer frequency, TF over GST control)
binding signal (ETS2): 1.1 fold enrichment (6-mer frequency, TF over GST control)
binding signal (SPDEF): 1.11 fold enrichment (6-mer frequency, TF over GST control)
binding signal (ETV7): 1.06 fold enrichment (6-mer frequency, TF over GST control)
binding signal (ELF5): 1.11 fold enrichment (6-mer frequency, TF over GST control)
binding signal (ETV3): 1.03 fold enrichment (6-mer frequency, TF over GST control)

AGTTAT
binding signal (ELK3): 1 fold enrichment (6-mer frequency, TF over GST control)
binding signal (ELF3): 1.08 fold enrichment (6-mer frequency, TF over GST control)

CGCGGA
binding signal (ELF3): 1.07 fold enrichment (6-mer frequency, TF over GST control)
binding signal (ETS2): 1 fold enrichment (6-mer frequency, TF over GST control)
binding signal (SPDEF): 1.03 fold enrichment (6-mer frequency, TF over GST control)
binding signal (ELF5): 1.03 fold enrichment (6-mer frequency, TF over GST control)
binding signal (ETV3): 1.01 fold enrichment (6-mer frequency, TF over GST control)

GAGCTA
binding signal (EHF): 1 fold enrichment (6-mer frequency, TF over GST control)
binding signal (ELF3): 1.02 fold enrichment (6-mer frequency, TF over GST control)

GATTGG
binding signal (ELK3): 1.01 fold enrichment (6-mer frequency, TF over GST control)
binding signal (CRX): 1.01 fold enrichment (6-mer frequency, TF over GST control)

AAGCCG
binding signal (CRX): 1.42 fold enrichment (6-mer frequency, TF over GST control)
binding signal (ETV7): 1.05 fold enrichment (6-mer frequency, TF over GST control)

GTGCAC
binding signal (SPI1): 1.07 fold enrichment (6-mer frequency, TF over GST control)
binding signal (ELF3): 1.02 fold enrichment (6-mer frequency, TF over GST control)

TAGAGG
binding signal (CRX): 1.02 fold enrichment (6-mer frequency, TF over GST control)

GTTTAG
binding signal (CRX): 1 fold enrichment (6-mer frequency, TF over GST control)

AGTCTT
binding signal (SPI1): 1.03 fold enrichment (6-mer frequency, TF over GST control)
binding signal (CRX): 1.02 fold enrichment (6-mer frequency, TF over GST control)
binding signal (ERF): 1.01 fold enrichment (6-mer frequency, TF over GST control)
binding signal (ELF5): 1.08 fold enrichment (6-mer frequency, TF over GST control)

AGCCGA
binding signal (CRX): 1.08 fold enrichment (6-mer frequency, TF over GST control)

TAAGTG
binding signal (CRX): 1.14 fold enrichment (6-mer frequency, TF over GST control)

TCATAG
binding signal (ELF3): 1.04 fold enrichment (6-mer frequency, TF over GST control)
binding signal (ERF): 1 fold enrichment (6-mer frequency, TF over GST control)

AGTACG
binding signal (SPI1): 1.02 fold enrichment (6-mer frequency, TF over GST control)
binding signal (ELF3): 1.01 fold enrichment (6-mer frequency, TF over GST control)
binding signal (ETV6): 1.03 fold enrichment (6-mer frequency, TF over GST control)

ACCGGT
binding signal (ELF3): 1.01 fold enrichment (6-mer frequency, TF over GST control)
binding signal (SPDEF): 1.02 fold enrichment (6-mer frequency, TF over GST control)

GGGATA
binding signal (CRX): 1.04 fold enrichment (6-mer frequency, TF over GST control)
